Holding throughout (assay): DAPPL (digital affinity profiling via proximity ligation, sequencing); 10 mM Tris-HCl pH 7.5, 50 mM NaCl, 1 mM DTT, 4% glycerol, room temperature, 30 min; GST-TFs on glutathione beads, 16-mer random dsDNA library, 0.1% formaldehyde crosslink after washing; high values mean tight binding
The target of one experiment is T1, FEV (Homo sapiens, UniProt Q99581 1-238).
T1 sequence: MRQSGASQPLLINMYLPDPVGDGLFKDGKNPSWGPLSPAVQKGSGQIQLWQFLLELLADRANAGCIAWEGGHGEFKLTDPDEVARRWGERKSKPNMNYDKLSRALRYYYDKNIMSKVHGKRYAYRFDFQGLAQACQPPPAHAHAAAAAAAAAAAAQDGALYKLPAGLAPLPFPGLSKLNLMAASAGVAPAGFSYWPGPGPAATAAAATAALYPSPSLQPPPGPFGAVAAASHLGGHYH
As to conditions: protein: recombinant; tags: N-terminal GST; dsDNA, one strand shown. The essentials: (§1)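 Human transcription factors were made in yeast as GST fusions, captured on glutathione beads and barcoded with DNA. With a tag-only sample included, the pool was incubated with 200 nmole of a random double-stranded 16-mer DNA library in Tris/NaCl/DTT/glycerol buffer at room temperature for 30 min, then crosslinked with 0.1% formaldehyde after washing, ligated by proximity, amplified and sequenced. For binding signal, each hexamer's read frequency for a factor is divided by its frequency for the tag-only sample.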

For the next experiment, the target named is ETV5 (Homo sapiens, UniProt P41161 1-510). As to conditions: protein: recombinant; tags: N-terminal GST; dsDNA, one strand shown. The essentials:
as §1

The target in another experiment is HSF1 (Homo sapiens, UniProt Q00613 1-529). Particulars: protein: recombinant; tags: N-terminal GST; chain copies: 3; dsDNA, one strand shown. The essentials: as §1
The target in a further experiment is T2, SPIC (Homo sapiens, UniProt Q8N5J4 1-248).
T2 sequence: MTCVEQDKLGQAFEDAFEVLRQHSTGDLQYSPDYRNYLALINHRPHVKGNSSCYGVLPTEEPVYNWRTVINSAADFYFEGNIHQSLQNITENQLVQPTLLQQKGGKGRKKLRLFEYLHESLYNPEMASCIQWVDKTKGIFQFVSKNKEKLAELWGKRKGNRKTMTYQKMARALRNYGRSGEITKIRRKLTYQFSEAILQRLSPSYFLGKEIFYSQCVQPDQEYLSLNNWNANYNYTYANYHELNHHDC
As to conditions: protein: recombinant; tags: N-terminal GST; dsDNA, one strand shown. An outline of the steps:
as §1

The target of a further experiment is ELF4 (Homo sapiens, UniProt Q99607 1-663). Particulars: protein: recombinant; tags: N-terminal GST; dsDNA, one strand shown. The essentials: as §1
The next experiment concerns the target T3, ELK4 (Homo sapiens, UniProt P28324-2 1-405).
T3 sequence: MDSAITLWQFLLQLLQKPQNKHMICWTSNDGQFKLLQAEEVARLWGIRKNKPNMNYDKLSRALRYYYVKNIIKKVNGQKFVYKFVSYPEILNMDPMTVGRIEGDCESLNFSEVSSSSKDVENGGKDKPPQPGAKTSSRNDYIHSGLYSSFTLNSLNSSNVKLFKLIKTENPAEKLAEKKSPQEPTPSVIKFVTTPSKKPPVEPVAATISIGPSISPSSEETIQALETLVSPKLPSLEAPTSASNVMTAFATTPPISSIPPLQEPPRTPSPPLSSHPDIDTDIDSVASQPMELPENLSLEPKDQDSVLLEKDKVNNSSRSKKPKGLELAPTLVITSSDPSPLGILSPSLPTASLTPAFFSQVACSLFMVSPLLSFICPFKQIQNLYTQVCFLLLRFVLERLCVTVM
Particulars: protein: recombinant; tags: N-terminal GST; dsDNA, one strand shown. The essentials: as §1

For the next experiment, the target named is T4, ETV2 (Homo sapiens, UniProt O00321 1-342).
T4 sequence: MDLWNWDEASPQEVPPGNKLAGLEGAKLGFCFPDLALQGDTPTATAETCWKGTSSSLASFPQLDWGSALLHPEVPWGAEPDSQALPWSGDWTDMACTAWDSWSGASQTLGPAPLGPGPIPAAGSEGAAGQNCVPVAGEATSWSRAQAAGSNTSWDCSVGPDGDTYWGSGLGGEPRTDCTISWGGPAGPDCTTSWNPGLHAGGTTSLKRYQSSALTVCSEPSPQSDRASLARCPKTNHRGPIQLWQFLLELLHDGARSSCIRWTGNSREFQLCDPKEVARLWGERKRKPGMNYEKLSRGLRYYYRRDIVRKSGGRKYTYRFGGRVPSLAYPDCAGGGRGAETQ
As to conditions: protein: recombinant; tags: N-terminal GST; dsDNA, one strand shown. An outline of the steps:
as §1

The next experiment addresses T5, ELF3 (Homo sapiens, UniProt P78545 1-371).
T5 sequence: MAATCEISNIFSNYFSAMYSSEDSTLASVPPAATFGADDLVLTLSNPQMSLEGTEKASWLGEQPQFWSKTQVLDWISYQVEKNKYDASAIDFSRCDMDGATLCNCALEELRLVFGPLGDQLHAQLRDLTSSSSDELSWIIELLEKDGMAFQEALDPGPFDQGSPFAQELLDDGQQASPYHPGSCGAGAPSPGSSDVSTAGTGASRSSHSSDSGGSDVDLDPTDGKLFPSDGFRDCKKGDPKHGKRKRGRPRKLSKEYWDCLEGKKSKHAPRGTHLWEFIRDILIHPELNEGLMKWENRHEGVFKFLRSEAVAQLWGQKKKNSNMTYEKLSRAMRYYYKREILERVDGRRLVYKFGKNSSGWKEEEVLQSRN
As to conditions: protein: recombinant; tags: N-terminal GST; dsDNA, one strand shown. An outline of the steps:
as §1

Another experiment deals with CRX (Homo sapiens, UniProt O43186 1-299). As to conditions: protein: recombinant; tags: N-terminal GST; dsDNA, one strand shown. An outline of the steps:
as §1

In a further experiment the target is ETV1 (Homo sapiens, UniProt P50549 1-477). Particulars: protein: recombinant; tags: N-terminal GST; dsDNA, one strand shown. An outline of the steps: as §1
A further experiment has as its target T6, ERF (Homo sapiens, UniProt P50548 1-548).
T6 sequence: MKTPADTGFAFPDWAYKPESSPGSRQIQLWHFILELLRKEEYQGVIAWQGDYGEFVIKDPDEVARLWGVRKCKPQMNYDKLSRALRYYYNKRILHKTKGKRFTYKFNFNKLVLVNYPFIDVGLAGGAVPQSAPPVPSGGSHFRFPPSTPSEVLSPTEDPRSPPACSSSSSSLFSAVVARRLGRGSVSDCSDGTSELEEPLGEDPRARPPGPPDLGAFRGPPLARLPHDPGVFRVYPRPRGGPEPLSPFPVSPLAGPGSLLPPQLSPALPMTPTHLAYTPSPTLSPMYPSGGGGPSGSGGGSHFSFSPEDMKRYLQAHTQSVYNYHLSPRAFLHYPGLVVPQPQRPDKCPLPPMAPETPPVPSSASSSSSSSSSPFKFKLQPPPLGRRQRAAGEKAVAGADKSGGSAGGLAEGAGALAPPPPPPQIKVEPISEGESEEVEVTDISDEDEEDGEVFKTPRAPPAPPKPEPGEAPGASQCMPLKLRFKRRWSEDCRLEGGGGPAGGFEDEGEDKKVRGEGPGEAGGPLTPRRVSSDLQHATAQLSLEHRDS
As to conditions: protein: recombinant; tags: N-terminal GST; dsDNA, one strand shown. The essentials: as §1

The target of another experiment is T7, ETV3L (Homo sapiens, UniProt Q6ZN32 1-361).
T7 sequence: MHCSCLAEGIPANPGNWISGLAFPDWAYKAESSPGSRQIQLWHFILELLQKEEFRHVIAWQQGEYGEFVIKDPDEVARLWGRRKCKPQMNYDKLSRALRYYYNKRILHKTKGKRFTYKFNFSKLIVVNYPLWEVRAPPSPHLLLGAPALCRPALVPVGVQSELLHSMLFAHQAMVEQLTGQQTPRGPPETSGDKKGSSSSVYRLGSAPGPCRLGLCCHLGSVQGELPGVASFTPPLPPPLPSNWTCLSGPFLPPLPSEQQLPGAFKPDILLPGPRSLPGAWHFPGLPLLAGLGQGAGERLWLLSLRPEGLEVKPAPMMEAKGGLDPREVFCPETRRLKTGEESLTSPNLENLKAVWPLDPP
Particulars: protein: recombinant; tags: N-terminal GST; dsDNA, one strand shown. An outline of the steps: as §1

A further experiment concerns the target T8, ETS2 (Homo sapiens, UniProt P15036 1-469).
T8 sequence: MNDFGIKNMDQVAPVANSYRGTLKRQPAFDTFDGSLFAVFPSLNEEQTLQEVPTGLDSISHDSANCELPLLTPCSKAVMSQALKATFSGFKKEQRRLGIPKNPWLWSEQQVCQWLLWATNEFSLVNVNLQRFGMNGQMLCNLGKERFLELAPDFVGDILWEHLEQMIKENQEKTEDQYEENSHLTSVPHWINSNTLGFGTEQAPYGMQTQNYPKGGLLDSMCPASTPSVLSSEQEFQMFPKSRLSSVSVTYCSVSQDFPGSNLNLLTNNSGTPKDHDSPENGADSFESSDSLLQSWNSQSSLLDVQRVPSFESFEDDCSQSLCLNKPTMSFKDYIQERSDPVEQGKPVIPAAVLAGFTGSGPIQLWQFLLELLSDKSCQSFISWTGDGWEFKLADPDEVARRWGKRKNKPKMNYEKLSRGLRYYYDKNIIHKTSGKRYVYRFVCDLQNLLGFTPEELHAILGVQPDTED
Particulars: protein: recombinant; tags: N-terminal GST; dsDNA, one strand shown. An outline of the steps: as §1

The target of the next experiment is T9, SPDEF (Homo sapiens, UniProt O95238 1-335).
T9 sequence: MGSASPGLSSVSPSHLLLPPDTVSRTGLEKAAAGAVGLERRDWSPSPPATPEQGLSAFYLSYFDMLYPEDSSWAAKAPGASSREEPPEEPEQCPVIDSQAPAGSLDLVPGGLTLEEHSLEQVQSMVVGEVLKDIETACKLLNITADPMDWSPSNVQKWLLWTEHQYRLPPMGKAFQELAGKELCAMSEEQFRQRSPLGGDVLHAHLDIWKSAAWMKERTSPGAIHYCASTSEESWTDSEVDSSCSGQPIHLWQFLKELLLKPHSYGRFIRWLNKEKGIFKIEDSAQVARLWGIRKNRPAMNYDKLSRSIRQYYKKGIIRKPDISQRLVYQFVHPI
As to conditions: protein: recombinant; tags: N-terminal GST; dsDNA, one strand shown. The essentials:
as §1

The target in the next experiment is T10, ETV7 (Homo sapiens, UniProt Q9Y603 1-341).
T10 sequence: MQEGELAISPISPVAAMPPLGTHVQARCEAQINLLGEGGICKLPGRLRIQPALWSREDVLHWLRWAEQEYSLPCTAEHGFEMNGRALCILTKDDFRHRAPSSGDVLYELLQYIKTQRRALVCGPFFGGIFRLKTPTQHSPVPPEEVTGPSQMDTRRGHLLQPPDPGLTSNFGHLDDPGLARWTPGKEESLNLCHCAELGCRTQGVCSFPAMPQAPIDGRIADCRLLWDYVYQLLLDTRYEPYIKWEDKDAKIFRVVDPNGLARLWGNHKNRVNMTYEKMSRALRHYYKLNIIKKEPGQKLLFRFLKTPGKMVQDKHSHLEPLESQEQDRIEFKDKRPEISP
As to conditions: protein: recombinant; tags: N-terminal GST; dsDNA, one strand shown. The essentials: as §1

For a further experiment, the target named is T11, ELF5 (Homo sapiens, UniProt Q9UKW6-2 1-255).
T11 sequence: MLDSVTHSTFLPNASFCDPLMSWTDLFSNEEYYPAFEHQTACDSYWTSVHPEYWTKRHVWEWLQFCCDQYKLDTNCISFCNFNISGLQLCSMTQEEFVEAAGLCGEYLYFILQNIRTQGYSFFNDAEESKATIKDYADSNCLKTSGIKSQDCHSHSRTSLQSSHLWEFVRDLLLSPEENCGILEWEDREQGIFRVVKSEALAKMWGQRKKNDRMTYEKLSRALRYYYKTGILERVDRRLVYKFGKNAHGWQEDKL
Particulars: protein: recombinant; tags: N-terminal GST; dsDNA, one strand shown. The essentials: as §1

Another experiment concerns the target T12, ETV3 (Homo sapiens, UniProt P41162-2 1-143).
T12 sequence: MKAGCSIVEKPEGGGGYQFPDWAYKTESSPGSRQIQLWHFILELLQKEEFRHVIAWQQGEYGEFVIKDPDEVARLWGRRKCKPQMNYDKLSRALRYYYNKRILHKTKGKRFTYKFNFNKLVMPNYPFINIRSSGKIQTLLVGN
As to conditions: protein: recombinant; tags: N-terminal GST; dsDNA, one strand shown. The essentials: as §1

Another experiment concerns the target ETV6 (Homo sapiens, UniProt P41212 1-452). As to conditions: protein: recombinant; tags: N-terminal GST; dsDNA, one strand shown. An outline of the steps:
as §1

Sequence of ETV1 (P50549 whole entry): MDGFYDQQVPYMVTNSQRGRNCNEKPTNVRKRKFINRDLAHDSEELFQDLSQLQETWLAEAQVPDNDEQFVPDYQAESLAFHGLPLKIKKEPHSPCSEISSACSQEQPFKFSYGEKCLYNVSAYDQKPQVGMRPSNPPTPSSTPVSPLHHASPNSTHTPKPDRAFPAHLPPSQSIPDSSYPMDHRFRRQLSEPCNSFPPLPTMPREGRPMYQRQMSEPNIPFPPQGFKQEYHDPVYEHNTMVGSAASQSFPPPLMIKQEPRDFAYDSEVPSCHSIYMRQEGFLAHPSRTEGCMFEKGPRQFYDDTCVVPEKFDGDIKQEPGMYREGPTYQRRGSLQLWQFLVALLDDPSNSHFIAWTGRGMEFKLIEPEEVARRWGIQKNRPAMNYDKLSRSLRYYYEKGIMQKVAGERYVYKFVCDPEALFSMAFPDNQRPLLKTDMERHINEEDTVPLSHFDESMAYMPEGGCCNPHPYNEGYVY
Sequence of CRX (O43186 whole entry): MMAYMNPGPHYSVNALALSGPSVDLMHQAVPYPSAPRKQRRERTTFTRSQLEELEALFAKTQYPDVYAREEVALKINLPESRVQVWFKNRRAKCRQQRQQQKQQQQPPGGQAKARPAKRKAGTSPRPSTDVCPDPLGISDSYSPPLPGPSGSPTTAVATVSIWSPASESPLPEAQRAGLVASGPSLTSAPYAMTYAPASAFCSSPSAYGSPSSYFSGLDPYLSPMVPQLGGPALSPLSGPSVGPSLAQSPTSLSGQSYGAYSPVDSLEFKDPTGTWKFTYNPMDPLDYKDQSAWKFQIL
Sequence of ELF4 (Q99607 whole entry): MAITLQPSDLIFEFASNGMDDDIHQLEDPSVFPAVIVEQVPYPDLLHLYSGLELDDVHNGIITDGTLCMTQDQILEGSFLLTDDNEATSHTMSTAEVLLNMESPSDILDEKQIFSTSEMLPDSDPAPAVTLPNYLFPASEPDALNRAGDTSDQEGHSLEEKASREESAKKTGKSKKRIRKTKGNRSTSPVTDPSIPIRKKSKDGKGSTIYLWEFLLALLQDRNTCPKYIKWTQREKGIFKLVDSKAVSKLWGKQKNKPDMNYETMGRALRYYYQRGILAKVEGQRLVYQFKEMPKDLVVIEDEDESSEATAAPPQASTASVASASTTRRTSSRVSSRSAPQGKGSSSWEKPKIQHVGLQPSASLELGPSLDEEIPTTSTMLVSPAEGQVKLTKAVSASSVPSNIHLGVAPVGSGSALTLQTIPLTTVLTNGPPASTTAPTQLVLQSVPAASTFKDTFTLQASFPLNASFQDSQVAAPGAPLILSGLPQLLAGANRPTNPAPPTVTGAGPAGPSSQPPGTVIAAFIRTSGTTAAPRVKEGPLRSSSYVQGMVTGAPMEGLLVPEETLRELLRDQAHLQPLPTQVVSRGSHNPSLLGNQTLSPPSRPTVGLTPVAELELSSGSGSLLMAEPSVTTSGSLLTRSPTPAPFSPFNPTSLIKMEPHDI
Sequence of ETV5 (P41161 whole entry): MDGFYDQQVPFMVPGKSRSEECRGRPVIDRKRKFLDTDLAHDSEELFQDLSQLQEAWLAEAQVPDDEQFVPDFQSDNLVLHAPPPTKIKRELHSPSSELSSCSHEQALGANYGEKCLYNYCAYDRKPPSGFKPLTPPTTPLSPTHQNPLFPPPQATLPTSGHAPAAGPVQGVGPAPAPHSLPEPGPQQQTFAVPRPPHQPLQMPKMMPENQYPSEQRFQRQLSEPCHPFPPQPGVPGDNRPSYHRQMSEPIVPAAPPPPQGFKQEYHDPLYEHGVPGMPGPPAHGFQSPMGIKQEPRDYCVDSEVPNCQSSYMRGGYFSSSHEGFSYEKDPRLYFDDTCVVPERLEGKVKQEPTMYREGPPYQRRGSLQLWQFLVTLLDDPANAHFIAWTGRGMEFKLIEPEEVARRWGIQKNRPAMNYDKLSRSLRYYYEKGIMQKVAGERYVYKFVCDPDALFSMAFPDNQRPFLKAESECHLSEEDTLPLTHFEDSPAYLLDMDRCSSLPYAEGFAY
Sequence of HSF1 (Q00613 whole entry): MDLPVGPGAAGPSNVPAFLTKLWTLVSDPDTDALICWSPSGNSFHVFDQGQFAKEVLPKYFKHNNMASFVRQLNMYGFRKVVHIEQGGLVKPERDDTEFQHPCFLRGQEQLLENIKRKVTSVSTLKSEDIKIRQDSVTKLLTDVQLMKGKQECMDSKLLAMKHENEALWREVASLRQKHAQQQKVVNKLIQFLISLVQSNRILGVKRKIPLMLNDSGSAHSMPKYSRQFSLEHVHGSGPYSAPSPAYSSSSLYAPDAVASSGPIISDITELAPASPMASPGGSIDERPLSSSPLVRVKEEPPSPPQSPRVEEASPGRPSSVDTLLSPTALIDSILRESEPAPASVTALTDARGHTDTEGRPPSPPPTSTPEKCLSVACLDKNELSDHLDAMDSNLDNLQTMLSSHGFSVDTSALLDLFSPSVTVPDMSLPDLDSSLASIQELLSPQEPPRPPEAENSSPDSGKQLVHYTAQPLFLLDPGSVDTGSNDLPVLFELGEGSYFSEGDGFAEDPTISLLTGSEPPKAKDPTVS
Sequence of ETV6 (P41212 whole entry): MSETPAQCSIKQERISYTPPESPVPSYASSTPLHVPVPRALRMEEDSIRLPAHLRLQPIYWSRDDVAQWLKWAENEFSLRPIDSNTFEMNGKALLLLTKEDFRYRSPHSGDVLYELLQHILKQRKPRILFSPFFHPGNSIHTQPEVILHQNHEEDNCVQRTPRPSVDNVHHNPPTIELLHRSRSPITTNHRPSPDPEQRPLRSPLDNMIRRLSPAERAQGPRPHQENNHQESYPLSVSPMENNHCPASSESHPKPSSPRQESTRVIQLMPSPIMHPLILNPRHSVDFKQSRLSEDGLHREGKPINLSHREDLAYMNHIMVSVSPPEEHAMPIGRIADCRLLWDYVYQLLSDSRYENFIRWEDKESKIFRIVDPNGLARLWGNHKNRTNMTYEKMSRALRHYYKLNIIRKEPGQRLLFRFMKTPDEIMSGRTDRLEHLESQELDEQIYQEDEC

For the sequence CCACTA, the binding signal with FEV was 1.08 fold enrichment (6-mer frequency, TF over GST control); in the experiment with ETV5, 1.12 fold enrichment (6-mer frequency, TF over GST control); with HSF1, 1.08 fold enrichment (6-mer frequency, TF over GST control); in the experiment with SPIC it was 1.11 fold enrichment (6-mer frequency, TF over GST control); in the experiment with ELF4 it was 1.11 fold enrichment (6-mer frequency, TF over GST control); with ELK4 it was 1.06 fold enrichment (6-mer frequency, TF over GST control). For the same sequence, the binding signal in the experiment with ETV2 was 1.14 fold enrichment (6-mer frequency, TF over GST control); with ELF3, 1.1 fold enrichment (6-mer frequency, TF over GST control); with CRX, 1.12 fold enrichment (6-mer frequency, TF over GST control); with ETV1 it was 1.03 fold enrichment (6-mer frequency, TF over GST control); in the experiment with ERF, 1.11 fold enrichment (6-mer frequency, TF over GST control); in the experiment with ETV3L, 1.13 fold enrichment (6-mer frequency, TF over GST control). Besides, the binding signal with ETS2 is 1.14 fold enrichment (6-mer frequency, TF over GST control); with SPDEF it was 1.09 fold enrichment (6-mer frequency, TF over GST control); with ETV7 it was 1.04 fold enrichment (6-mer frequency, TF over GST control); with ELF5 it was 1.06 fold enrichment (6-mer frequency, TF over GST control); with ETV3 it was 1.03 fold enrichment (6-mer frequency, TF over GST control); with ETV6, 1.07 fold enrichment (6-mer frequency, TF over GST control).
